# Reference: PubChem BioAssay (NCATS)
# Records with an inconclusive call do not appear. The source made the active and inactive calls. Calls come from the whole dose curve; as a rule, active = well fitted curve in the direction sought with a large enough effect; inconclusive = small, poorly fitted or top-dose-only effect, or another doubt; inactive = no such curve, though single readings can be large; an effect the other way counts as inactive or inconclusive.
# Assay: qHTS for differential inhibitors of proliferation of Plasmodium falciparum line D10 (AID 1877);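 note: parasites grown with compound for 72 h before DNA staining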;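 for activity change, negative = inhibition: plate controls were vehicle wells for no effect and reference inhibitor wells for full effect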
# Settings: series mostly up to 28.7 µM; activity change, negative = inhibition: at the top concentration
# Potency is the fitted concentration of half-maximal effect.
Compound,"activity change, negative = inhibition",Potency
CCCCNC(=O)NS(=O)(=O)c1ccc(C)cc1,-10.2% (inactive),–
O=C1NCN(c2ccccc2)C12CCN(CCCC(c1ccc(F)cc1)c1ccc(F)cc1)CC2,–,10 µM (active)
NC(Cc1ccc(Cl)cc1)C(=O)O (centres undefined),-3% (inactive),–
COCCOC(=O)C1=C(C)NC(C)=C(C(=O)OC(C)C)C1c1cccc([N+](=O)[O-])c1 (centres undefined),–,12.6 µM (active)
CCN(Cc1ccncc1)C(=O)C(CO)c1ccccc1 (centres undefined),-11.6% (inactive),–
Fc1ccc(C(c2ccc(F)cc2)N2CCN(C/C=C/c3ccccc3)CC2)cc1,–,11.2 µM (active)
CC(=O)Oc1cc(C(C)C)c(OCCN(C)C)cc1C,1.38% (inactive),–
CO[C@@]1(NC(=O)CSCC#N)C(=O)N2C(C(=O)O)=C(CSc3nnnn3C)CS[C@@H]21,-17.3% (inactive),–
CC(=O)OCC1=C(C(=O)O)N2C(=O)[C@@H](NC(=O)Cc3cccs3)[C@H]2SC1,-9.47% (inactive),–
CCn1ccnc1CC1COc2ccccc2O1 (centres undefined),-18% (inactive),–
CN(C)C(=O)Oc1ccc[n+](C)c1,-7.84% (inactive),–
Cc1nnc(SCC2=C(C(=O)O)N3C(=O)[C@@H](NC(=O)Cn4cnnn4)[C@H]3SC2)s1,-22.1% (inactive),–
CN(C)CC[C@@H](c1ccc(Br)cc1)c1ccccn1,-9.25% (inactive),–
C[C@H](CS)C(=O)N1CCC[C@H]1C(=O)O,-2.53% (inactive),–
CCOC(=O)C1=C(C)NC(C)=C(C(=O)OC)C1c1cccc(Cl)c1Cl (centres undefined),–,15.8 µM (active)
Cc1ccc(S(=O)(=O)NC(=O)NN2CCCCCC2)cc1,-10.8% (inactive),–
CNCCC(Oc1ccccc1OC)c1ccccc1 (centres undefined),-13.7% (inactive),–
CC(C(=O)O)c1ccc(CC2CCCC2=O)cc1 (centres undefined),-11.8% (inactive),–
OC(CCN1CCCCC1)(c1ccccc1)C1CCCCC1 (centres undefined),–,12.6 µM (active)
c1ccc2c(c1)CCCC2C1=NCCN1 (centres undefined),-18.4% (inactive),–
OCCN1CCN(CC/C=C2/c3ccccc3Sc3ccc(C(F)(F)F)cc32)CC1,–,12.6 µM (active)
Nc1c2c(nc3ccccc13)CCCC2O (centres undefined),-13.2% (inactive),–
CCNC(=O)N1CCN(CCCC(c2ccc(F)cc2)c2ccc(F)cc2)CC1,–,2.51 µM (active)
CCN(CC)CC(=O)Nc1c(C)cccc1C,3.18% (inactive),–
COc1ccc([C@@H]2Sc3ccccc3N(CCN(C)C)C(=O)[C@@H]2OC(C)=O)cc1,-15.9% (inactive),–
Cc1cc(C)c(/C=C2\C(=O)Nc3ccccc32)[nH]1,-11.3% (inactive),–
Cc1nc2c([nH]1)c(=O)n(C)c(=O)n2Cc1ccco1,-6.37% (inactive),–
CN(C)CCN(Cc1cccs1)c1ccccn1,-17.9% (inactive),–
COCCc1ccc(OCC(O)CNC(C)C)cc1 (centres undefined),-14.1% (inactive),–
c1cc(CN2CCCCC2)cc(OCCCNc2nc3ccccc3s2)c1,–,8.91 µM (active)

# Assay: qHTS for differential inhibitors of proliferation of Plasmodium falciparum line Dd2 (AID 1882); note: nearly all actives have a fitted effect of over 65% in size;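 for activity change, negative = inhibition: compound exposure of 72 h on infected erythrocytes; plate controls were DMSO vehicle for no effect and 0.29 µM artemisinin for full effect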
# Settings: Potency: Plasmodium falciparum Dd2 proliferation inhibition; series mostly up to 28.7 µM; activity change, negative = inhibition: at the top concentration
# Summary of the method: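 RBC culture, 0.3% parasitemia / 2.5% Hct final; cpd added by pin tool in DMSO; 72 h, 37 C, 5% CO2; lysis buffer + SYBR Green I, o/n RT dark; FI 485/535; norm. to artemisinin 0.29 uM and DMSO.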
Compound,"activity change, negative = inhibition",Potency
CCCCNC(=O)NS(=O)(=O)c1ccc(C)cc1,3.04% (inactive),–
O=C1NCN(c2ccccc2)C12CCN(CCCC(c1ccc(F)cc1)c1ccc(F)cc1)CC2,–,8.91 µM (active)
NC(Cc1ccc(Cl)cc1)C(=O)O (centres undefined),2.46% (inactive),–
CCN(Cc1ccncc1)C(=O)C(CO)c1ccccc1 (centres undefined),6.99% (inactive),–
Fc1ccc(C(c2ccc(F)cc2)N2CCN(C/C=C/c3ccccc3)CC2)cc1,–,12.6 µM (active)
Cc1scc2c1N(C(=O)CN1CCN(C)CC1)c1ccccc1NC2=O,1.23% (inactive),–
CO[C@@]1(NC(=O)CSCC#N)C(=O)N2C(C(=O)O)=C(CSc3nnnn3C)CS[C@@H]21,-1.51% (inactive),–
CC(=O)OCC1=C(C(=O)O)N2C(=O)[C@@H](NC(=O)Cc3cccs3)[C@H]2SC1,-1.24% (inactive),–
CCn1ccnc1CC1COc2ccccc2O1 (centres undefined),-4.02% (inactive),–
CN(C)C(=O)Oc1ccc[n+](C)c1,3.11% (inactive),–
Cc1nnc(SCC2=C(C(=O)O)N3C(=O)[C@@H](NC(=O)Cn4cnnn4)[C@H]3SC2)s1,-13.2% (inactive),–
Cc1ccc(S(=O)(=O)NC(=O)NN2CCCCCC2)cc1,-11.7% (inactive),–
CC(C(=O)O)c1ccc(CC2CCCC2=O)cc1 (centres undefined),-0.728% (inactive),–
OC(CCN1CCCCC1)(c1ccccc1)C1CCCCC1 (centres undefined),–,3.55 µM (active)
c1ccc2c(c1)CCCC2C1=NCCN1 (centres undefined),-1.32% (inactive),–
OCCN1CCN(CC/C=C2/c3ccccc3Sc3ccc(C(F)(F)F)cc32)CC1,–,7.94 µM (active)
Nc1c2c(nc3ccccc13)CCCC2O (centres undefined),-0.905% (inactive),–
CCNC(=O)N1CCN(CCCC(c2ccc(F)cc2)c2ccc(F)cc2)CC1,–,3.16 µM (active)
CCN(CC)CC(=O)Nc1c(C)cccc1C,-17.4% (inactive),–
Cc1cc(C)c(/C=C2\C(=O)Nc3ccccc32)[nH]1,1.26% (inactive),–
C(=C\c1ccccc1)/CN1CCN(C(c2ccccc2)c2ccccc2)CC1,–,11.2 µM (active)
C[C@]12CCC(=O)C=C1CC[C@@H]1[C@@H]2CC[C@@]2(C)[C@H]1CC[C@]2(O)C(=O)CO,-21.1% (inactive),–
Cc1nc2c([nH]1)c(=O)n(C)c(=O)n2Cc1ccco1,-0.145% (inactive),–
CN(C)CCN(Cc1cccs1)c1ccccn1,–,7.08 µM (active)
COCCc1ccc(OCC(O)CNC(C)C)cc1 (centres undefined),-14.4% (inactive),–
c1cc(CN2CCCCC2)cc(OCCCNc2nc3ccccc3s2)c1,–,7.08 µM (active)

# Assay: qHTS for differential inhibitors of proliferation of Plasmodium falciparum line W2 (AID 1883);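 note: parasites grown with compound for 72 h before lysis and staining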;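 for activity change, negative = inhibition: 0% = vehicle wells and -100% = control inhibitor wells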
# Settings: Potency: Plasmodium falciparum W2 proliferation inhibition; series mostly up to 28.7 µM; activity change, negative = inhibition: at the top concentration
Compound,"activity change, negative = inhibition",Potency
CCCCNC(=O)NS(=O)(=O)c1ccc(C)cc1,-24% (inactive),–
CN(C(=O)CCCOc1ccc2[nH]c(=O)ccc2c1)C1CCCCC1,–,14.1 µM (active)
O=C1NCN(c2ccccc2)C12CCN(CCCC(c1ccc(F)cc1)c1ccc(F)cc1)CC2,–,2.82 µM (active)
NC(Cc1ccc(Cl)cc1)C(=O)O (centres undefined),2.08% (inactive),–
COCCOC(=O)C1=C(C)NC(C)=C(C(=O)OC(C)C)C1c1cccc([N+](=O)[O-])c1 (centres undefined),–,6.31 µM (active)
CCN(Cc1ccncc1)C(=O)C(CO)c1ccccc1 (centres undefined),1.7% (inactive),–
Fc1ccc(C(c2ccc(F)cc2)N2CCN(C/C=C/c3ccccc3)CC2)cc1,–,3.98 µM (active)
CC(=O)Oc1cc(C(C)C)c(OCCN(C)C)cc1C,–,7.94 µM (active)
CC(=O)OCC1=C(C(=O)O)N2C(=O)[C@@H](NC(=O)Cc3cccs3)[C@H]2SC1,-21.6% (inactive),–
CCn1ccnc1CC1COc2ccccc2O1 (centres undefined),–,10 µM (active)
CN(C)C(=O)Oc1ccc[n+](C)c1,-10.5% (inactive),–
CN(C)CC[C@@H](c1ccc(Br)cc1)c1ccccn1,–,1 µM (active)
C[C@H](CS)C(=O)N1CCC[C@H]1C(=O)O,-26.8% (inactive),–
CCOC(=O)C1=C(C)NC(C)=C(C(=O)OC)C1c1cccc(Cl)c1Cl (centres undefined),–,8.91 µM (active)
Cc1ccc(S(=O)(=O)NC(=O)NN2CCCCCC2)cc1,-9.8% (inactive),–
OC(CCN1CCCCC1)(c1ccccc1)C1CCCCC1 (centres undefined),–,3.16 µM (active)
OCCN1CCN(CC/C=C2/c3ccccc3Sc3ccc(C(F)(F)F)cc32)CC1,–,1.58 µM (active)
CCNC(=O)N1CCN(CCCC(c2ccc(F)cc2)c2ccc(F)cc2)CC1,–,0.282 µM (active)
CCN(CC)CC(=O)Nc1c(C)cccc1C,–,14.1 µM (active)
COc1ccc([C@@H]2Sc3ccccc3N(CCN(C)C)C(=O)[C@@H]2OC(C)=O)cc1,–,7.08 µM (active)
Cc1nc2c([nH]1)c(=O)n(C)c(=O)n2Cc1ccco1,-1.62% (inactive),–
CN(C)CCN(Cc1cccs1)c1ccccn1,–,3.16 µM (active)
c1cc(CN2CCCCC2)cc(OCCCNc2nc3ccccc3s2)c1,–,2.51 µM (active)
